Myeloid diff MLP: induction of myeloid progenitor differentiation, primary screen, cell-based, flow cytometry, MLPCN library; calls only at 10 µM; actives 1% (n = 360,000); ER-HoxA9 myeloid progenitors, lysozyme-GFP differentiation;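 active = normalized GFP-positive differentiation at or above the plate's own cutoff, the solvent-only control mean plus 3 SD; inconclusive = no clear call, values can overlap the other calls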;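 note: cells exposed to compound for four days before flow analysis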
NR3A LBD binder: binders of NR3A ligand-binding domain, primary screen, biophysical, differential scanning fluorimetry, uHTS; Glutamate receptor ionotropic, NMDA 3A (GRIN3A) ligand-binding domain; NR3A LBD differential scanning fluorimetry, Tm shift; 0% = protein alone, 100% = glycine-bound protein; Tm shift relative to glycine control, % at 25 µM; actives 2.5% (n = 340,000);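 active = melting temperature shift of at least 10% of the positive control shift, at one fixed dose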
MPTP block: mitochondrial permeability transition pore inhibitors, primary screen, biochemical, isolated mouse mitochondria, absorbance. Ca2+ swelling absorbance, 30 min. inhibition, % at 10 µM. actives 1.4% (n = 360,000). AID 602449, 2012;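 active = inhibition of 50% or more, scaled per plate between neutral and stimulator controls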;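 note: 0% = DMSO wells given calcium and 100% = 1 mM EGTA wells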
rCAG RNA binder: binders of r(CAG) RNA repeats, primary screen, biochemical, fluorescence; actives 1.3% (n = 370,000); r(CAG) RNA repeat, TO-PRO-1 dye displacement fluorescence; AID 651821, 2012; inhibition, % at 3 µM;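 active = inhibition above the plate cutoff, the mean of all test compounds on that plate plus 3 SD, cut at about 35% in these data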;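 note: 0% = DMSO alone and 100% = 100 µM mitoxantrone as full dye displacement; higher means more dye released from RNA so lower well fluorescence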
FAS TE block: FAS thioesterase domain inhibitors, primary screen, biochemical, fluorescence intensity, uHTS. recombinant FAS-TE, OMFH fluorogenic substrate, fluorescence endpoint. inhibition, % at 15 µM. actives 0.67% (n = 360,000). AID 602261, 2012;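 active = compounds whose normalised, plate-corrected inhibition of enzyme fluorescence in the single-dose primary screen is 50% or more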;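 note: 0% = DMSO with enzyme and 100% = substrate without enzyme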
MPTP counter: fluorescence retest of MPTP screen hits in isolated mitochondria, single concentration | actives 78% (n = 5,000) | membrane potential, Rhodamine 123 fluorescence | shares compounds with MPTP block | inhibition, % at 10 µM | AID 624504, 2012; in the data active = inhibition above about 22%;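 note: 0% = DMSO vehicle and 100% = positive control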
Myeloid diff: inducers of myeloid progenitor differentiation, confirmation, cell-based, GFP/Mac1 flow cytometry, cherry pick 01 | shares compounds with Myeloid diff MLP | ER-HoxA9 myeloid progenitors, GFP/Mac1 double-positive flow | calls only | actives 2% (n = 2,300) | AID 651706, 2012;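 active = share of green or green-and-red cells above 9 and 9% in run 1 or 4 and 3% in run 2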
GFP autofluor: flagged as fluorescent in myeloid differentiation counter-screen; shares compounds with Myeloid diff MLP; ER-HoxA9 myeloid progenitors, no estrogen, GFP autofluorescence flow cytometry; vehicle wells 0%, positive control 100%; fluorescence response, % (test concentration not listed); actives 7.4% (n = 2,300); AID 651707;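 active = over 5% cells positive for green fluorescent reporter, or over 2% positive for both it and APC stain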;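 note: range taken on the double positive population between DMSO and positive control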
rCAG binder conf: small molecules binding CAG repeat RNA – biochemical, fluorescence, confirmation; shares compounds with rCAG RNA binder; r(CAG) RNA repeat, TO-PRO-1 dye displacement fluorescence; inhibition, % at 3 µM; actives 70% (n = 4,300); AID 652065, 2013;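 active = inhibition above a per-plate cutoff, the mean inhibition of sample wells plus 3 SD, cut at about 35% in these data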;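 note: loss of TO-PRO-1 fluorescence as compound displaces dye from 1x1 AA loop RNA; 0% = DMSO only wells and 100% = 100 µM mitoxantrone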
DNA CAG counter: displacement of TO-PRO-1 from CAG DNA duplex, counter-screen for rCAG RNA repeat binder project, biochemical, fluorescence, TO-PRO-1 dye, d(CAG) DNA oligo | shares compounds with rCAG RNA binder | d(CAG) DNA oligo TO-PRO-1 dye displacement | inhibition, % at 3 µM | actives 94% (n = 4,300) | AID 652068, 2013;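 active = inhibition above its plate's cutoff, the mean test-well inhibition plus 3 SD, cut at about 4.8% in these data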;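 note: 0% = DNA dye mix with DMSO and 100% = 100 µM mitoxantrone; hits displace the dye from DNA and so lower well fluorescence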
The depositor's hits bear a star; i = inactive; ? = inconclusive; / = no result shown; + = active, no number. In the library only some 5.7% were active in any assay of this set; here they are far more common.

SMILES	Myeloid diff MLP	NR3A LBD binder	MPTP block	rCAG RNA binder	FAS TE block	MPTP counter	Myeloid diff	GFP autofluor	others
Cc1cccc(CSC(=N)N)c1	i	2.3	-1.1	2.4	-10.5	/	/	/
O=C(CSC1=NS(=O)(=O)c2cc(Cl)ccc2N1)c1ccc(Cl)cc1	i	11.9*	97.9*	16.8	0.4	88.3*	/	/
O=C(CN1C(=O)NC2(CCc3ccccc3C2)C1=O)NCc1ccco1 (centres undefined)	i	-0.6	-0.8	0.5	-1.9	/	i	0.0
COc1cc(CNCCc2c[nH]c3ccccc23)ccc1OCc1ccc(F)cc1	i	-3.3	70.3*	7.9	-16.2	-25.2	i	0.0
Cc1nc2ccccc2n1CC(O)COCC1CC=CCC1 (centres undefined)	+	0.6	9.8	1.3	-3.8	/	i	0.0
CC(OC(=O)c1ccccc1Br)C(=O)Nc1nc(-c2cccc([N+](=O)[O-])c2)cs1 (centres undefined)	i	0.5	-6.3	2.1	5.3	/	/	/
Cc1[nH]n(-c2ncc(-c3ccccc3)s2)c(=O)c1C(c1ccc(Cl)cc1)C(C#N)C#N (centres undefined)	i	12.5*	103.2*	45.6*	11.2	24.7*	/	/	rCAG binder conf=80.6*;DNA CAG counter=48.5*
COC(=O)[C@]12C[C@H](CC(=O)NCc3ccc(OC)c(OC)c3)C(=O)N(Cc3ccc4c(c3)OCO4)C1=C[C@H](C(C)C)O[C@@H]2C1CC1	/	/	/	3.1	/	/	/	/
COc1ccc(/C=N/Nc2nc(Nc3ccccc3)nc(N3CCCCC3)n2)cc1OC	i	-9.3	1.4	9.9	22.8	/	/	/
FC(F)(F)c1ccc(N2CCN(c3cc(-c4ccccc4)nc4ncnn34)CC2)nc1	i	-2.2	92.2*	-3.2	35.6	47.8*	i	1.0
O=C(Nc1ccc(C(F)(F)F)cc1)OC1CC2CC1[C@H]1CCCCN1[C@H]2Cc1ccccc1 (some centres undefined)	/	/	/	7.4	/	/	/	/
COc1ccc(CN2C(=O)[C@]3(NCCc4c3[nH]c3ccc(OC)cc43)c3cc(Br)ccc32)cc1	/	/	/	14.0	/	/	/	/
N#C/C(=N\Nc1c(Cl)cccc1Cl)C(=O)NN	i	-1.8	-2.1	5.1	-16.8	/	/	/
CN(Cc1ccccc1)C(=O)OCc1cn(Cc2ccccc2Cl)nn1	/	/	/	-1.2	/	/	/	/
Cc1ccc(C)n1NC(=O)c1ccccc1O	i	-1.9	77.5*	36.4*	-5.3	58.0*	/	/	rCAG binder conf=21.6;DNA CAG counter=12.6*
Cc1csc(-c2cc(C(=O)NCc3cc(C(F)(F)F)cc(C(F)(F)F)c3)n[nH]2)c1	+	/	71.9*	3.1	21.1	77.9*	i	4.0
O=[N+]([O-])c1cc(Cl)cc(/C=N/NC(=S)Nc2ccc(S(=O)(=O)N3CCOCC3)cc2)c1O	i	8.5	71.5*	97.6*	28.1	25.8*	/	/	rCAG binder conf=87.7*;DNA CAG counter=63.4*
CC1=C/C(=N\NC(=S)Nc2cccnc2)CC(C)(C)C1	?	1.5	-3.5	-0.4	-3.3	/	/	/
CC(C)N1C(=O)S/C(=C/c2ccc(Sc3nc4ccccc4[nH]3)o2)C1=O	i	-7.7	100.2*	4.5	6.3	88.0*	i	0.0
CCCCCCC[C@@H](C/C=C/CCC(=O)N(C)C/C(=C/Cl)C/C(=C\C(=O)N1C[C@H](O)CC1=O)OC)OC	i	-12.3	74.5*	5.7	19.5	102.0*	i	4.6
CC(C)(C)c1nnc(NC(=O)Nc2ccc(Cl)cc2)s1	+	-0.2	58.0*	32.6	-5.1	85.6*	i	0.3
CCOc1ccc(NC(=O)NNC(=O)COc2ccc3ccccc3c2)cc1	i	-1.7	-0.5	0.9	-7.0	/	/	/
N#CC(C#N)=NNc1ccc(S(=O)(=O)N2CCCCC2)cc1	i	12.0*	89.1*	45.5*	4.1	91.5*	/	/	rCAG binder conf=41.2*;DNA CAG counter=15.3*
CCCOc1cccc(-c2cc(C(=O)NNC(=S)NCC)c3ccccc3n2)c1	i	14.2*	50.2*	57.6*	49.9	55.7*	/	/	rCAG binder conf=56.0*;DNA CAG counter=19.7*
CC(C)(C)c1ccc(NC(=O)COC(=O)c2ccc(NS(=O)(=O)c3ccc(F)c(F)c3)cc2)cc1	i	30.4*	60.3*	70.1*	31.9	60.5*	/	/	rCAG binder conf=66.8*;DNA CAG counter=24.1*
SMILES	Myeloid diff MLP	NR3A LBD binder	MPTP block	rCAG RNA binder	FAS TE block	MPTP counter	Myeloid diff	GFP autofluor	others
O=C1/C(=C\c2cc([N+](=O)[O-])ccc2O)SC(=S)N1Cc1ccc(Cl)cc1	i	-15.5	52.1*	54.2*	-39.1	6.6	i	73.9*	rCAG binder conf=87.2*;DNA CAG counter=74.3*
Cc1ccccc1NC(=S)Nc1ccc(Br)cc1	i	-2.0	79.8*	1.1	-9.0	82.5*	/	/
CC(=O)N1C[C@@H](CO)[C@@H](N(C)C(=O)Nc2cccc3ccccc23)C[C@H]1c1ccccc1	/	/	/	3.4	/	/	/	/
C=CCc1c(C)nc(-c2ccccc2)nc1Nc1ccccc1O	+	1.7	59.5*	6.9	17.4	63.2*	i	63.2*
O=C1/C(=C\c2cccc(O)c2O)SC(=S)N1Cc1ccccc1	i	37.6*	91.6*	37.2*	26.7	45.8*	/	/	rCAG binder conf=82.9*;DNA CAG counter=52.6*
N#C/C(=N\Nc1cccc(C(F)(F)F)c1)C(=O)c1csc(-c2cccnc2)n1	i	11.3*	83.5*	86.3*	10.3	60.7*	/	/	rCAG binder conf=80.0*;DNA CAG counter=49.2*
COc1nccnc1NS(=O)(=O)c1ccc(N=Cc2c(C)[nH]n(-c3ccc(Cl)cc3)c2=O)cc1	/	/	/	4.2	/	/	/	/
COCCN(C(=O)CSc1nc2ccccc2s1)c1c(N)n(Cc2ccccc2)c(=O)[nH]c1=O	+	0.1	5.9	9.6	-6.8	/	i	3.2
O=C(NCCc1ccccc1)C1CCN(S(=O)(=O)c2cccs2)CC1	i	-1.1	0.0	0.7	-0.2	/	/	/
NS(=O)(=O)c1ccc(N/N=C/c2ccc(C(=O)O)cc2)c([N+](=O)[O-])c1	i	0.5	0.0	5.1	-5.0	/	/	/
Cc1ccc(O)c(N=Cc2cc(Cc3ccccc3)cc([N+](=O)[O-])c2O)c1	i	-9.1	64.4*	45.8*	10.5	55.4*	/	/	rCAG binder conf=26.7;DNA CAG counter=16.2*
CCN(CC1COc2ccccc2O1)S(=O)(=O)c1ccc(C)cc1 (centres undefined)	i	0.2	38.0	-1.3	17.3	/	/	/
Cc1cc(NC(=O)NC(C(F)(F)F)C(F)(F)F)no1	i	-1.5	-1.9	-4.7	-4.5	/	/	/

Screening results deposited in PubChem by several laboratories.
